# Legend:
# Conditions in all cases: concentration: 1 μM, replicates: in singlicate; n = 1
# CSF1R-autoinhibited = tested on: CSF1R-autoinhibited
# CSF1R = tested on: CSF1R
# CSK = tested on: CSK
# CSNK1A1L = tested on: CSNK1A1L
# CSNK1A1 = tested on: CSNK1A1
# CSNK1D = tested on: CSNK1D
# CSNK1E = tested on: CSNK1E
# CSNK1G1 = tested on: CSNK1G1
# CSNK1G2 = tested on: CSNK1G2
# CSNK1G3 = tested on: CSNK1G3
# CSNK2A1 = tested on: CSNK2A1
# CSNK2A2 = tested on: CSNK2A2
# CTK = tested on: T1, CTK
# T1 construct: gene MATK
# DAPK1 = tested on: DAPK1
# DAPK2 = tested on: DAPK2
# DAPK3 = tested on: DAPK3
# DCAMKL1 = tested on: T2, DCAMKL1
# T2 construct: gene DCLK1
# DCAMKL2 = tested on: T3, DCAMKL2
# T3 construct: gene DCLK2
# DCAMKL3 = tested on: T4, DCAMKL3
# T4 construct: gene DCLK3
# DDR1 = tested on: DDR1
# 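Note: KINOMEscan kinase panel screen.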
SMILES,%Inh (CSF1R-autoinhibited) [%],%Inh (CSF1R) [%],%Inh (CSK) [%],%Inh (CSNK1A1L) [%],%Inh (CSNK1A1) [%],%Inh (CSNK1D) [%],%Inh (CSNK1E) [%],%Inh (CSNK1G1) [%],%Inh (CSNK1G2) [%],%Inh (CSNK1G3) [%],%Inh (CSNK2A1) [%],%Inh (CSNK2A2) [%],%Inh (CTK) [%],%Inh (DAPK1) [%],%Inh (DAPK2) [%],%Inh (DAPK3) [%],%Inh (DCAMKL1) [%],%Inh (DCAMKL2) [%],%Inh (DCAMKL3) [%],%Inh (DDR1) [%]
COc1ccc(Nc2nccc(N3CCC(NC(=O)c4cccc(NC(C)=O)c4)C3)n2)cc1 (stereo not drawn) [GSK1379732],49,1,0,7,0,13,16,9,0,24,0,1,0,0,13,18,0,0,7,0
COC(=O)c1c(-c2ccccc2)c2cc(Cl)ccc2c(=O)n1Cc1ccc(S(C)(=O)=O)cc1,6,23,0,0,21,0,3,100,0,0,3,35,3,21,0,0,5,1,4,51
COc1ccc(Nc2nccc(N3CCC(NC(=O)Nc4ccc5c(c4)OCO5)C3)n2)cc1 (stereo not drawn) [GSK1379745],16,0,0,24,0,83,22,1,2,16,5,0,0,26,14,17,0,14,0,15
CC(C)N1CCC(n2cnc(-c3ccc(F)cc3)c2-c2ccnc(N)n2)CC1 [SB-223132],0,0,0,31,93.1,96.4,98.8,2,3,6,0,0,0,26,0,17,22,4,20,46
Clc1cccc(-c2nc(Nc3ccncc3)c3ccccc3n2)c1 [GW873004],0,0,0,7,29,12,23,3,10,18,0,14,0,0,0,11,13,0,41,79
CCC(CC)(CC)n1cnc2c(N)ncnc21 [SKF-97620],35,0,0,1,0,0,5,4,0,0,0,0,0,16,9,12,0,0,0,0
Cl.c1ccc(Cn2ncc3cc(Nc4ncnc5ccccc45)ccc32)cc1 [GW273749],0,22,38,12,0,15,42,12,0,30,4,13,0,5,0,4,9,0,0,3
CN1CCC(n2cnc(-c3ccc(F)cc3)c2-c2ccnc(NC3CCNCC3)n2)CC1 [SB-229482],47,16,0,28,95.1,92.1,93.4,0,0,0,12,21,9,14,15,0,0,16,16,0
CSc1nn2c(=O)cc(N3CCOCC3)nc2n1Cc1cccc(Cl)c1Cl [GSK2347225],0,4,0,32,0,13,87,6,0,33,5,33,0,14,5,24,29,0,3,17
